High-throughput results: PubChem, Broad Institute
aSyn 5UTR act: Activators via SNCA 5'UTR binding, MLPCN | activity score, % (tested at 7.5 µM), hits read low | alpha-synuclein 5'UTR reporter, activators screen | 300,000 tested, 7.1% active | AID 1814, 2009; in the data active means activity score below about -60%
Starred values were filed as active, the others as inactive. The list is a sample of the results.

SMILES | aSyn 5UTR act
O=C(Nc1nccs1)c1ccc(-c2ccc(F)c(Cl)c2)o1 | -151*
Cc1ccc(C(=O)/C=C/Nc2ccc3c(c2)OCO3)cc1 | -182*
Cc1cccc2sc(NNC(=O)c3ccc(S(=O)(=O)N4CC(C)CC(C)C4)cc3)nc12 (stereo not drawn) | 81
O=C(Nc1ccc(OC(F)(F)F)cc1)Nc1cccnc1 | -110*
O=C(N/N=C/C(Cl)=C/c1ccccc1)c1ccco1 | -158*
COc1ccc([C@@H]2[C@@H]3C(=O)N(C(C)(C)C)C(=O)[C@@H]3[C@]3(Cc4ccccc4)C(=O)N(c4cccc(C)c4)C(=O)N23)cc1 | -63*
CC1CCCN(C(C(=O)NC2CCCCC2)c2cc3c(cc2[N+](=O)[O-])OCO3)C1 (stereo not drawn) | -81*
O=S(=O)(c1ccc(NC(=S)Nc2ccc3c(c2)OCO3)cc1)N1CCOCC1 | -227*
Cc1ccc(COc2ccc(/C=N/O)cc2)cc1 | -131*
CCOc1cc(CNCCCN2CCOCC2)cc(Br)c1OCc1ccccc1Cl | 96
Cc1ccc2oc(=O)c(/C=C(\O)c3cccs3)nc2c1 | -148*
C/C(=N/NC(=O)c1ccoc1C)c1ccc(NC(=O)C2CCCC2)cc1 | -121*
O=C(CSCc1ccccc1)Nc1ccc(F)c(F)c1 | -136*
CCCCCCCCCCOC(=O)Cn1c(COc2cccc(C)c2)[n+](C)c2ccccc21 | 65
CCOC(=O)C(C)On1c(-c2ccccc2)nc2ccc([N+](=O)[O-])cc21 (stereo not drawn) | -192*
Cc1cc(C(=O)N/N=C/c2ccc3c(c2)OCO3)c(C)o1 | -105*
Cc1ccc(-n2ncc3ccccc3c2=O)cc1Cl | -143*
COCc1cc(C)nc(SCC(=O)Nc2ccc3c(c2)OCCO3)c1C#N | -86*
Fc1ccccc1OCCSc1ncnc2nc[nH]c12 | -100*
O=C(Nc1ccc(Cl)cc1Cl)c1ccc(Br)o1 | -124*
O=C(NCCc1ccccc1Cl)c1ccc2nc3ccccc3c(=O)n2c1 | -100*
COc1ccc(N2C(=S)N(C(=O)c3ccccc3)C(=Nc3ccccc3)C2=Nc2ccccc2)cc1 | -120*
O=C(Nc1ccc2c(c1)OCO2)Nc1ccc2c(c1)OCO2 | -129*
COCC(C)n1c(C)cc(C(=O)CSc2nnnn2-c2ccc(O)cc2)c1C (stereo not drawn) | -82*
COc1ccc(CNc2ccc(Br)cc2)cc1 | -112*
SMILES | aSyn 5UTR act
COc1ccc2nc(C)cc(SCC(=O)N/N=C/c3ccc(O)cc3O)c2c1 | 80
CCOc1ccc(OCc2ccc(C(=O)NC(C)(C)C)o2)cc1 | -70*
O=C(OCC(=O)c1cccc2ccccc12)c1ccc(CO)cc1 | -98*
Cc1ccc2nc(CSc3nc(C)ccc3C#N)[nH]c2c1 | 79
O=C(Nc1nnc(S(=O)(=O)N2CCN(c3ccc(F)cc3)CC2)s1)c1ccccc1 | -63*
O=C(Nc1cccc2ccccc12)C12CC3CC(C1)CC(n1cnc([N+](=O)[O-])n1)(C3)C2 | 73
CC(O)CN=c1cc(-c2ccccc2)oc2ccc(Cl)cc12 (stereo not drawn) | -239*
Cc1ccc(S(=O)(=O)/N=C(/NNC(=O)c2cccc(Cl)c2)c2ccccc2)cc1 | -101*
COc1ccc2cc(C(=O)Nc3ccccc3)sc(=O)c2c1OC | -78*
CS(=O)(=O)N1N=C(c2ccccc2)CC1c1ccc2c(c1)OCO2 (stereo not drawn) | -275*
O=[N+]([O-])c1ccccc1/C=C/C=N/N1CCCCC1 | -205*
O=C(Nc1ccc(F)cc1F)c1cc2ccccc2oc1=O | -156*
COC(=O)c1ccccc1NC(=O)COC(=O)c1ccccc1N=Nc1ccc(N(C)C)cc1 | -80*
Cc1nn(-c2ccccc2)c(N)c1N=Nc1ccc2ccccc2c1 | -242*
CCOC(=O)C1CCN(C(=O)c2c(C)oc3c2C(=O)c2ccccc2C3=O)CC1 | 72
COc1ccc(OCc2cc(C(=O)N3CCCC(CO)C3)no2)c2ccccc12 (stereo not drawn) | -102*
COC(=O)c1sc(NC(=O)CSc2nnnn2C)nc1C | -73*
CCC(C)NC(=O)c1cc(-c2ccc3c(c2)OCO3)on1 (stereo not drawn) | -141*
CC(C)(C)C(=O)Oc1ccc2cc(-c3ccc4ccccc4n3)c(=O)oc2c1 | -157*
Clc1ccc(OCCSc2ncccn2)cc1 | -160*
C(=N\N1CCN(Cc2ccccc2)CC1)/c1ccccc1 | -64*
CC(C)N1C(=O)S/C(=C\c2ccc(-c3ccc(Cl)c(C(=O)O)c3)o2)C1=O | -128*
CCN(C(=O)c1cc2c(=O)n3ccccc3nc2n1C)C1CCCCC1 | -75*
CN(C)c1ccc(/C=N/NC(=O)c2ccco2)cc1 | -78*
O=C(Nc1nc2ccccc2s1)c1ccc(N2CCCCC2)c([N+](=O)[O-])c1 | -67*
SMILES | aSyn 5UTR act
C[C@]12CCC(=O)C=C1CC[C@@H]1[C@@H]2[C@@H](O)C[C@]2(C=O)[C@@H](C(=O)CO)CC[C@@H]12 | -78*
O=C1c2ccccc2C(=O)C1c1ccnc2ccccc12 | 89
Clc1ccc(-n2ncc3c(NCc4ccc5c(c4)OCO5)ncnc32)cc1 | -81*
C(=C\c1ccc2ccccc2n1)/c1ccccc1 | 67
COc1ccccc1NC(=O)CSc1ccc(-c2ccc(-n3cccn3)cc2)nn1 | -113*
O=C(NCc1ccco1)Nc1ccc(Br)cc1Cl | -170*
COc1ccc(C2/C=C\CN(C(=O)Nc3ccc(C(F)(F)F)cc3)CC(=O)N2Cc2ccc(F)cc2)cc1 (stereo not drawn) | 71
COc1ccc(N2CCN(c3ncccn3)CC2)cc1 | -130*
CCOC(=O)c1nnc2cc(-c3ccc(Br)cc3)nn2c1C | -114*
O=C(/C=C/c1cccnc1)c1cccc(O)c1 | -88*
O=C(Nc1ccc(Cl)cc1)Nc1ccc2c(c1)OCO2 | -134*
CCCC(=O)N/C(N)=N/c1nc2ccccc2o1 | -121*
Cc1ccc(C(=O)Nn2cnc3ccccc3c2=O)cc1C | -115*
c1ccc(-c2cc(N3CCCCCC3)n[nH]2)cc1 | -74*
Cc1csc(NC(=O)Cc2c[nH]c3ccccc23)n1 | -95*
CCCCC(=O)Nc1sc2c(c1C(N)=O)CCC2 | -85*
[O-][n+]1c2c(nc3c1-c1ccccc1C3O)CCCC2 (stereo not drawn) | -77*
CC(=O)Nc1ccc(NC(=S)NC(=O)/C=C/c2ccc(Cl)cc2)cc1 | -75*
Cc1[nH]c2ccc(C(=O)N3CCCCC3)cc2c1C | -112*
CCCCOc1ccc(NC(=O)c2cnc(C)cn2)cc1 | -113*
COc1ccc(N(C(=O)c2cnccn2)C(C(=O)NCc2ccccc2)c2ccc(O)cc2)cc1 (stereo not drawn) | -76*
COc1ccc(C2=C/C(=C\c3ccccc3OC(C)=O)C(=O)O2)cc1 | -79*
COc1ccc(O)c(/C=N/NC(=O)c2ccc(OCc3cccc(Br)c3)cc2)c1 | 82
CCOc1ccccc1C(=O)Nc1nnc(CC)s1 | -93*
C/C(CC(=O)Nc1ccc(Cl)cc1C(F)(F)F)=N\NC(=O)c1ccccn1 | -127*
SMILES | aSyn 5UTR act
Oc1ccc(COCc2ccccc2)c2cccnc12 | 51
O=C(O)c1ccc(N/N=C/c2cn(Cc3ccccc3F)c3ccccc23)cc1 | -65*
O=C(Nc1ccc(O)cc1)c1cc2n(n1)C(C(F)(F)F)CC(c1ccco1)N2 (stereo not drawn) | -66*
Clc1cccc(N/N=C/c2ccc(N3CCOCC3)s2)c1 | -167*
O/N=C/c1ccc2ccccc2n1 | -79*
Cc1ccccc1N(CC(=O)NC1CCCC1)C(=O)c1csnn1 | -146*
O=C(Nc1nc(-c2cccnc2)cs1)c1cccc([N+](=O)[O-])c1 | -84*
COC(=O)c1ccccc1NC(=O)c1ccc2c(c1)OCCCO2 | -85*
COc1ccccc1CN1CC(C(=O)N2CCCCO2)CCC1=O (stereo not drawn) | -77*
O=C(Nc1ccc(-c2cnco2)cc1)c1ccccc1 | -172*
O=C(Nc1nnc(SCc2ccc(F)cc2)s1)c1ccc2ncsc2c1 | -100*
COc1ccc(-c2nsc3c(N4CCN(S(=O)(=O)c5ccccc5F)CC4)ncnc23)cc1 | -69*
